Measured values taken from PubChem BioAssay (NCI).
About 83,000 compounds went through this panel and 20% of them were active in at least one assay; those are over-represented in the sample as a whole.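 Step 1: grow cells in 96-well plates. Step 2: add test compound at a single concentration. Step 3: incubate 48 h. Step 4: record percent growth.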 Values without a mark were called inactive. Active and inactive are the calls of the source. How the source made its calls: active means growth percent below 10; inactive means the rest.

Tested on: SNB-75 CNS
Experiment: NCI-60 one-dose screen, 48 h (100 = growth as untreated, 0 = no growth, -100 = all killed)
Conditions: 10 µM

Structure (SMILES) | growth
CCC(O)c1ccc(Br)cc1NC(=O)c1cccc(Cl)c1 (configuration not stated) | 38.8%
CCCCn1c(=O)[nH]c(N)c(C(c2ccc(Cl)cc2)c2c(N)[nH]c(=O)n(CCCC)c2=O)c1=O | 57.1%
COc1ccc(C(=O)/C=C/c2cc(-c3ccc4c(c3)OCO4)n[nH]2)cc1OC | 60.3%
COc1ccc2oc(=O)cc(C(c3ccc[nH]3)c3ccc[nH]3)c2c1 | 29.6%

Tested on: SNB-19 CNS
Experiment: as above
Conditions: 10 µM

Structure (SMILES) | growth
CCCCCCCCCCCC(=O)NCCCN(C)C | 102%
Nc1ccc(C2=CC(c3ccc(Cl)cc3)N3C=CSC3=N2)cc1 (configuration not stated) | -65.2% (active)
CC(=O)n1nc(C(=O)OC(C)(C)C)c2cc(F)c(F)cc21 | 94.9%
COC(=O)c1c(C)nc(Nc2nc3ccccc3s2)nc1-c1ccc(Cl)cc1Cl | 92.3%
O=C(O)CCCCSCCCCC(=O)O | 108%
COc1cc(-c2nc3ccc(C)cc3[nH]2)ccc1OCC(=O)N=Nc1c(O)[nH]c2ccccc12 | -75.2% (active)
CC1=CSC2=NC(c3ccc(Cl)c(Cl)c3)=CC(c3ccc(Cl)cc3)N12 (configuration not stated) | 38.5%
COc1ccc(Nc2ccnc(N3CCN(c4ccnc5cc(Cl)ccc45)CC3)n2)cc1 | 28.7%
Cn1cnc([N+](=O)[O-])c1/C=C1\Oc2ccc(Cl)cc2C1=O | 107%
CCOC(=O)Cn1nnc(-c2ccc(OCc3ccccc3F)cc2)n1 | 93.9%
COc1ccc(/C(CS(=O)(=O)c2ccccc2)=N\O)cc1 | 101%
COc1ccc(S(=O)(=O)Nc2cc(/C=C\c3cc(OC)c(OC)c(OC)c3)ccc2OC)cc1 | 55.1%
COc1ccc2nc(C)cc(Nc3ccc(Cl)cc3)c2c1 | 104%
COc1cc(-c2nc3ccc(C)cc3[nH]2)ccc1OCc1nnc(-c2ccc(CC(C)C)cc2)o1 | 94.6%
Cc1noc(C)c1-c1ccc2nc(NC(=O)[C@H]3CCN(C#N)C3)cn2c1 | 108%
COc1ccc(COC(=O)CC(C)C)cc1 | 103%
Cc1ccc(-n2nnc3c(sc4ccccc43)c2=O)cc1 | 44.2%
Nc1ccn([C@@H]2O[C@H](COP(=O)(O)O[C@@H]3C[C@H](n4cc(F)c(=O)[nH]c4=O)O[C@@H]3COP(=O)(O)O[C@@H]3C[C@H](n4cc(F)c(=O)[nH]c4=O)O[C@@H]3COP(=O)(O)O[C@@H]3C[C@H](n4cc(F)c(=O)[nH]c4=O)O[C@@H]3COP(=O)(O)O[C@@H]3C[C@H](n4cc(F)c(=O)[nH]c4=O)O[C@@H]3COP(=O)(O)O[C@@H]3C[C@H](n4cc(F)c(=O)[nH]c4=O)O[C@@H]3COP(=O)(O)O[C@@H]3C[C@H](n4cc(F)c(=O)[nH]c4=O)O[C@@H]3COP(=O)(O)O[C@@H]3C[C@H](n4cc(F)c(=O)[nH]c4=O)O[C@@H]3COP(=O)(O)O[C@@H]3C[C@H](n4cc(F)c(=O)[nH]c4=O)O[C@@H]3COP(=O)(O)O[C@@H]3C[C@H](n4cc(F)c(=O)[nH]c4=O)O[C@@H]3COP(=O)(O)O[C@@H]3C[C@H](n4cc(F)c(=O)[nH]c4=O)O[C@@H]3COP(=O)(O)OCCOCCOCCOCCOCCOCCO)[C@H](O)C2O)c(=O)n1 (some centres not stated) | 56.6%
COc1ccc(-c2nnc(COc3ccc(NC(=O)Nc4cccc(C(F)(F)F)c4)cc3F)o2)cc1 | 47.7%

Structure (SMILES) | growth
Fc1ccc(Nc2ccnc(N3CCN(c4ccnc5cc(Cl)ccc45)CC3)n2)cc1 | 65.7%
CCOC(=O)c1cc(-c2ccccc2)nc(N)n1 | 92%
CC1(CO)CCCC12OCCO2 (configuration not stated) | 105%
CCc1c(C)[nH]c(=O)c(C(N)=O)c1C#N | 90.1%
CCOc1ccc2c(c1)CC[C@@H]1[C@@H]2CC[C@]2(C)[C@@H](O)[C@@H](O)C[C@@H]12 | 99%
COc1ccc(OC)c([N+](=O)[O-])c1C=O | 101%
CCOC(=O)Nc1ccc2c(c1)C(=O)N(CC)c1ccccc1O2 | 31.7%
Cc1ccc(C)c2c1sc1nc3n[nH]c(N)c3c(=N)n12 | 99%
c1ccc(CC(NCCNC(Cc2ccccc2)c2ccccc2)c2ccccc2)cc1 (configuration not stated) | 44.4%
Cc1ccc2nc(-c3ccc(OCC(=O)N=Nc4c(O)[nH]c5ccccc45)cc3)[nH]c2c1 | 50%
COc1ccc2c(=O)cc(C(Cl)(Cl)Cl)oc2c1 | 1.99% (active)
c1ccc(OCCC[P+](c2ccccc2)(c2ccccc2)c2ccccc2)cc1 | 12.7%
COc1cc(CSc2nc3ccc(C)cc3c(=O)n2Cc2ccccc2)cc(OC)c1OC | 58.1%
C[N+]1=C(/C=C/c2ccc(I)cc2)C(C)(C)c2ccccc21 | 96.7%
COc1ccccc1S(=O)(=O)Nc1ccc2c(c1)CN(C)C(=O)N2 | 54.1%
CCC(O)c1ccc(Br)cc1NC(=O)c1cccc(Cl)c1 (configuration not stated) | 21.2%
CCCCn1c(=O)[nH]c(N)c(C(c2ccc(Cl)cc2)c2c(N)[nH]c(=O)n(CCCC)c2=O)c1=O | 47.9%
COc1ccc(C(=O)/C=C/c2cc(-c3ccc4c(c3)OCO4)n[nH]2)cc1OC | 47.1%
COc1ccc2oc(=O)cc(C(c3ccc[nH]3)c3ccc[nH]3)c2c1 | 22.1%
